From paper PMC9574860, “Chemical Toolkit for PARK7: Potent, Selective, and High-Throughput” (Journal of Medicinal Chemistry, 2022)
The campaign covered roughly 7,900 compounds. About 400 (5.1%) showed an effect of 50% or more. The sample holds strong results, similar compounds and a random draw of the others, so the mix is not that of the screen.

These molecules were tested against Parkinson's disease protein 7 (PARK7/DJ1) (human, UniProt Q99497) (assay: primary screen, percent inhibition; read as competition with a fluorescent probe by fluorescence polarization; higher = more effect of the substance). Details: 100 µM.
Sequence of Parkinson's disease protein 7 (PARK7/DJ1) (Q99497 whole entry, looked up, the tested form may be a part): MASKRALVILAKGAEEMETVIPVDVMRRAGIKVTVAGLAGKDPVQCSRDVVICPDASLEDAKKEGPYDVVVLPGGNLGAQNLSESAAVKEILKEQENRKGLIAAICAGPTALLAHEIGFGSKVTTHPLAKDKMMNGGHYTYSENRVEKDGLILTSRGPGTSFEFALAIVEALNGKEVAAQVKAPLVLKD
In short: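 Fluorescence-polarization probe displacement (JYQ-107, 20 nM final, 2 h) after 2 h preincubation of PARK7 (0.2 μM final) with each fragment at 100 μM final. Read-out ex/em 480/520 nm; remaining activity derived from FP signal loss relative to reference controls.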

SMILES	Inhibition % [%]
O=C(Nc1ccccc1)C1CCN(C(=O)CCl)CC1	12.6
CN(CC(=O)Nc1ccccc1C(F)(F)F)C(=O)CCl	17.5
CN(Cc1cccc(F)c1)C(=O)CCl	44.5
Cc1nc(S)c(C#N)c(C)c1C	3.15
CN(C)c1ccc(NS(=O)(=O)C=Cc2ccccc2)cn1	69.9
CCCNC(=O)C(C#N)=Cc1oc(C)nc1C	19.4
N#Cc1cc(F)ccn1	5.03
CCOC1CC(c2nc(-c3cccc(B(O)O)c3)no2)C1 (stereo not shown)	-4.81
COc1cc(C)c(C(C)NC(=O)CCl)cc1OC (stereo not shown)	3.84
Cc1nonc1C(=O)CCl	97.9
O=C(CCl)Nc1ccc2c(c1)CCC2	57.8
O=C(CCl)Nc1ccc(Cl)cc1C(=O)O	52.4
Cc1cc(C)nc(S)n1	17.2
CCc1ccc(CNC(=O)CCl)s1	4.03
Cc1ccc(NC(=O)CCl)cc1Br	75
O=C(NNS(=O)(=O)c1ccc(S(=O)(=O)F)cc1)C1CCC1	10.2
N#CCc1ccc(NC(=O)CCl)cc1	88.8
O=C(C1CCOCC1)N1CCCC(CS(=O)(=O)F)C1 (stereo not shown)	55.9
C=CC(=O)N1CCC(CCF)CC1	5.32
CC1(C)OB(c2ccc(Cl)cc2)OC1(C)C	4.5
O=S(=O)(F)CCCS(=O)(=O)Nc1ccc(F)cn1	77.2
NS(=O)(=O)c1cccc(NC(=O)CCCl)c1	4.37
C=CC(=O)N(C1CC1)C1CCS(=O)(=O)C1 (stereo not shown)	10.3

SMILES	Inhibition % [%]
O=C(CCl)c1ccc2c(c1)CCN(C(=O)C(F)(F)F)C2	2.68
C=CC(=O)NC(NC(=O)C=C)c1ccccc1F	14.4
CC(=O)NCc1ccc(C(=O)CCl)cc1	77.1
Cc1ccnc(NS(=O)(=O)c2ccc(S(=O)(=O)F)cc2)c1	16.1
O=S(=O)(C=Cc1ccc(Cl)cc1)NCC1CCCO1 (stereo not shown)	6.48
Cc1nc(C(C)(C)C)nc(S)c1C(=O)O	1.97
O=C(CCl)Nc1cccc(Oc2ccccc2)c1	55.6
CC(C)C(=O)Nc1ccc(CNC(=O)n2ccnc2)cc1	0.0136
Cc1occc1-c1nnc(SC2CCOC2=O)n1C (stereo not shown)	12.4
O=C(CCl)NC(=O)OCc1ccccc1	33.1
O=C(CCl)Nc1cccc(C(=O)N2CCSCC2)c1	6.3
O=C(CCl)NCC1Cc2ccccc2O1 (stereo not shown)	26.5
COC(C)c1cccc(NC(=O)c2cccnc2S)c1 (stereo not shown)	4.97
N#Cc1ccnc(C(F)(F)F)c1	14.9
C=CC(=O)NCC1CCN(c2ccccc2)CC1	3.72
Cc1ccc(CN(C)C(=O)CCl)c(C)c1	65.7
CN(Cc1ccco1)c1ccc(C#N)nc1	25.1
CC1(C)OB(c2ccc(S(=O)(=O)NCCO)cc2)OC1(C)C	4.41
CCCn1c(C)nnc1CN(C#N)c1cc(C)ccc1F	20.1
C=CC(=O)NCc1cc2n(n1)CCCC2	10.1
NS(=O)(=O)c1ccc(CCNC(=O)CCl)cc1	17.2
COc1ccc(N(CC(F)(F)F)C(=O)CCl)cc1	36.5
C=CC(=O)Nc1cccc2c1CCN(S(C)(=O)=O)C2	3.82

SMILES	Inhibition % [%]
COc1ccc(C(=O)NNC(=O)CCl)cc1	-3.11
O=c1c2ccsc2ncn1CCS(=O)(=O)F	19.7
O=C(CCl)Nc1cc2ccccc2cc1C(=O)O	66.3
O=S(=O)(F)c1ccc(-c2cn(Cc3cc(C4CC4)no3)nn2)cc1	3.46
N#Cc1cc(C(=O)O)ccn1	4.99
O=C(Cn1ncc2ccccc21)Nc1cccc(S(=O)(=O)F)c1	94.6
Cc1cccc(NC(=O)NC2C(=O)OCC2(C)C)n1 (stereo not shown)	7.98
COc1ccccc1CS	1.46
COC(=O)c1cc(B2OC(C)(C)C(C)(C)O2)c(C)cn1	4.59
CN(Cc1ccsc1)C(=O)CCl	37.6
O=C(CCl)N1c2ccccc2CCc2ccccc21	61
C=C(C)c1nc(C#N)c(NCc2ccccc2)o1	9.08
CN(C)Cc1ccc(B2OC(C)(C)C(C)(C)O2)s1	5.59
O=C(CCl)Nc1ccc(Oc2ccccc2)cc1	84.2
COc1cc(S(=O)(=O)F)ccc1O	17.3
Cc1cnc2ccccc2c1S(=O)(=O)F	95.2
O=C(Cn1nc(-c2ccccc2)oc1=O)N1CCSCC1	5.67
Cn1c(SC2CCOC2=O)nnc1-c1ccccc1 (stereo not shown)	12.6
Cl.O=C(CCl)NCCc1cccc2cccnc12	30.3
C=CC(=O)NCC1CCCc2ccccc21 (stereo not shown)	4.88
C=CC(=O)N1CCC(C)C(OC)C1 (stereo not shown)	7.85
COc1cccc(NC(=O)CCCl)c1	11.2
COC(=O)c1ccc(CS(=O)(=O)F)cc1	7.95

SMILES	Inhibition % [%]
CC(=O)NCCc1cc(C(=O)CCl)ccc1F	83.3
C=CC(=O)Nc1cccc(C(=O)O)c1	4.88
O=C(O)c1ccc(CS)c(F)c1	82.7
COC(=O)c1ccccc1S(=O)(=O)F	52.5
CN1C(=O)C(C#N)=C(N)C12CCCC2	9
O=c1onc(-c2cnccn2)n1Cc1cccc(F)c1	-2.87
O=C(CCl)NCCOc1ccc(Cl)cc1	20.3
C=CC(=O)N1CCN(S(=O)(=O)CC)C[C@H]1C	12.6
Cc1cccc(NC2C=CS(=O)(=O)C2)c1 (stereo not shown)	7.19
NC(=O)COc1ccc(C(=O)CCl)cc1	5.31
C=CC(=O)NC1CC2(COC(C)C2)C1 (stereo not shown)	8.04
CCCC(C#N)NS(=O)(=O)c1ccc(S(=O)(=O)F)cc1 (stereo not shown)	33.3
CN(C)C(=O)c1ccc(B2OC(C)(C)C(C)(C)O2)c(Cl)c1	2.75
O=C(CN1C(=O)CCC1=O)c1ccccc1F	9.1
O=C(CCl)Nc1nc(-c2ccco2)cs1	21.8
N#Cc1nnc2ccccc2c1N	1.29
C=CC(=O)Nc1ccc(C)cn1	0.151
C=CC(=O)N(C)CC(=O)Nc1cc(C)c(=O)n(C)c1	54.5
CC1(C)OB(c2cc3ccccc3cc2Br)OC1(C)C	11.9
O=C(CCl)N1N=C(c2ccco2)CC1c1cccs1 (stereo not shown)	12.6
Cc1ccccc1CCNC(=O)n1ccnc1	101
CC1(C)CC(OS(C)(=O)=O)CCO1 (stereo not shown)	8.17
Cn1cc(NC(=O)CN2CCSC2=O)cn1	71.6

SMILES	Inhibition % [%]
C=CC(=O)N1CCCC(NC(C)=O)C1 (stereo not shown)	8.6
ClCCCc1cccnc1	7.37
Cc1cc(C(=O)Cn2cnc(C#N)n2)c(C)[nH]1	7.96
CS(=O)(=O)OCC1(C#N)CCCCC1	8.05
CC1(C)OB(c2cccc3c2CCO3)OC1(C)C	9.99
C=CC(=O)Nc1cc(F)ccc1C	3.57
Cc1conc1NS(=O)(=O)c1cccc(S(=O)(=O)F)c1	99
O=C(c1ccccc1)N1CCCC(CS(=O)(=O)F)C1 (stereo not shown)	71.4
C=CC(=O)N1CCCC(c2n[nH]c(=O)o2)C1 (stereo not shown)	1.49
CCCc1cc(=O)[nH]c(S)n1	8.86
CC1CCc2ccccc2N1C(=O)CCl (stereo not shown)	100
CC1CC(Sc2ccccc2F)C(=O)O1 (stereo not shown)	-0.183
N#Cc1cc(Cl)nc(C2CC2)n1	4.67
C=CC(=O)NCC1CC(C)OC(C)C1 (stereo not shown)	11.1
C=CC(=O)NCC1(C)CCOCC1	4.38
N#Cc1ccc(C(=O)CCl)cc1	18.8
C=CC(=O)N1Cc2cc(F)c(F)cc2C1	2.84
CCn1c(N)c(C(=O)CCl)c(=O)[nH]c1=O	4.93
O=C(CCl)Nc1ccc(F)c(F)c1F	32.8
COc1ccc(-c2nc(C#N)c(N3CCCC3)o2)cc1	5.17
Cn1cc(S(=O)(=O)Oc2cccc(F)c2)c(=O)n(C)c1=O	5.3
O=C1CCC(CN2CCc3[nH]c4ccc(F)cc4c3C2)O1 (stereo not shown)	21.1
N#Cc1ccc(N2CCC3(CCOC3)C2)cn1 (stereo not shown)	-4.97

SMILES	Inhibition % [%]
O=c1onc(-c2ncccn2)n1Cc1ccccc1F	1.26
CC1(C)NC(=O)N(CCS(=O)(=O)F)C1=O	-4.21
CC(C)Cc1nc(C#N)c(NCc2ccncc2)o1	6.94
CC(=O)Nc1ccc(C(=O)CCl)cc1	82.5
OB(O)C1CCN(Cc2cc3c(cn2)OCCO3)C1 (stereo not shown)	21.4
COC(=O)c1cccc(NC(=O)CCl)c1	25.2
O=C1CN=C(S)N1c1ccccc1Cl	5.52
C=CC(=O)NC1CCc2nnc(CC)n2C1 (stereo not shown)	7.66
N#CC(=Cc1ccccc1OCC(F)(F)F)C(N)=O	22.7
CS(=O)(=O)OC1CCOC(c2ccncc2)C1 (stereo not shown)	7.05
CC1(C)C(=O)Nc2ccc(C(=O)CCl)cc21	32.9
ClCC1COCCO1 (stereo not shown)	-2.68
O=C(O)c1ccc(NS(=O)(=O)C=Cc2ccccc2)cc1	6.88
O=C(CCCl)Nc1ccccc1	3.48
O=C(CCl)N1CCN(C(=O)Nc2ccccc2)CC1	64.2
O=C(CCl)Nc1nc(-c2cccs2)cs1	11.6
COc1ccccc1COCC1CO1 (stereo not shown)	4.72
O=C(CCl)Nc1ccc(Cl)c(C(F)(F)F)c1	26.2
